Experimental data reported in ChEMBL document CHEMBL4513216, “Probing the Open Global Health Chemical Diversity Library for Multistage-Active Starting Points for Next-Generation Antimalarials” (ACS Infect Dis, 2020).
Among all 65,000 compounds or so, about 2,100 (3.2%) showed an effect of 50% or more. The median lay at about -52%. Many of the other results were omitted from the sample, so strong results are more common in it than they were.

Each compound was assayed on Plasmodium falciparum (assay: Screen against P. falciparum Asexual Blood Stage (ABS), at 5uM). Details: tested at 5 uM.
Type: functional, Dd2

**Q.** With `COC(=O)c1cccn1C1CCN(Cc2cnc3ccccn23)CC1` as the compound, how does the INHIBITION read?
**A.** Its INHIBITION is -55.1%.

**Q.** `CCOc1ccc(CNCCCn2ccnc2)cc1OC` was tested. Which INHIBITION did it give?
**A.** The INHIBITION was -13.1%.

**Q.** For `CC(C)N1CCc2[nH]nc(C(=O)N3CCOCC3)c2C1`, which INHIBITION is on record?
**A.** Its INHIBITION is 55.6%.

**Q.** `O=C1CC(c2ccncc2)C2(CCN(C(=O)c3cccs3)CC2)N1` (stereo not given) was tested. Which INHIBITION did it give?
**A.** The INHIBITION was -50.7%.

**Q.** Which INHIBITION does the source give for `Cc1nc(C)n(CC2CCCN2CC(=O)Nc2ccncc2)n1` (stereo not given) here?
**A.** Its INHIBITION is -153%.

**Q.** With `CC(=O)N1N=C(COc2ccc3c(c2)OCO3)OC1c1cccc(Cl)c1` (stereo not given) as the compound, how does the INHIBITION read?
**A.** Its INHIBITION is -125%.

**Q.** `Cc1cccc(OCC(O)CN2CCN(c3nccs3)CC2)c1` (stereo not given) was tested. Which INHIBITION did it give?
**A.** Its INHIBITION is -7.68%.

**Q.** Which INHIBITION does the source give for `CN(C)CCNCC1(O)CCCN(Cc2cccc(F)c2F)C1=O` (stereo not given) here?
**A.** Its INHIBITION is -65.2%.

**Q.** For `COc1ccc(-n2cccn2)c(CN2CCC3(CCNCC3)C2)c1`, which INHIBITION is on record?
**A.** The INHIBITION was 31.9%.

**Q.** How did the INHIBITION turn out when `CCC1=NN2C(=N)C(=Cc3cccn3-c3cccc(Cl)c3)C(=O)N=C2S1` was run?
**A.** The INHIBITION was -39.1%.

**Q.** How did the INHIBITION turn out when `Cc1cc2c(N)nc(=O)n(CC(=O)Nc3cccc(Cl)c3)c2s1` was run?
**A.** The INHIBITION was -44.3%.

**Q.** Which INHIBITION does the source give for `CC(C#N)CSc1ccccc1NCC(=O)NC1CCCCC1` (stereo not given) here?
**A.** The INHIBITION was -56.9%.

**Q.** Which INHIBITION does the source give for `CCc1cnc(N2CCc3cc(C(=O)NC)c(N(C)C)nc3CC2)nc1` here?
**A.** The INHIBITION was -12.1%.

**Q.** How did the INHIBITION turn out when `Clc1cc(CN2CCCC2Cn2cncn2)c2ncccc2c1` (stereo not given) was run?
**A.** Its INHIBITION is 2.88%.

**Q.** For `COc1cccc(CNCc2c(C(C)C)nn(C)c2N(C)C)c1`, which INHIBITION is on record?
**A.** Its INHIBITION is -5.49%.

**Q.** How did the INHIBITION turn out when `COCC1CN(S(=O)(=O)Cc2ccccc2)Cc2c1cnn2C` (stereo not given) was run?
**A.** Its INHIBITION is -54.3%.

**Q.** How did the INHIBITION turn out when `CCCOCCN1CCC2(CC1)CC(=O)N(Cc1cc(F)cc(F)c1)C2` was run?
**A.** The INHIBITION was 38.7%.

**Q.** How did the INHIBITION turn out when `CC(C)N1CCOCC2(CCCN(C(=O)c3cncn3C)C2)C1` (stereo not given) was run?
**A.** The INHIBITION was -78.3%.

**Q.** `O=C(CC1CC1)N1CCC2(CCCN(CCOc3ccccc3)C2)C1` (stereo not given) was tested. Which INHIBITION did it give?
**A.** Its INHIBITION is 57.8%.

**Q.** `CSc1cccc(NC(=O)N2CCC3(CCC(=O)N(C4CC4)C3)CC2)c1` was tested. Which INHIBITION did it give?
**A.** The INHIBITION was -19.6%.

**Q.** How did the INHIBITION turn out when `COCCN1Cc2ccccc2C2(CCN(C(=O)c3ccco3)CC2)C1` was run?
**A.** Its INHIBITION is -50.4%.

**Q.** How did the INHIBITION turn out when `NC1CCCCN(Cc2ccccc2CS(=O)(=O)c2ccccc2)C1` (stereo not given) was run?
**A.** The INHIBITION was 55.9%.

**Q.** `COCCN(C)C[C@@H]1CCC[C@@H]2CN(c3ncccn3)C[C@@H]21` was tested. Which INHIBITION did it give?
**A.** The INHIBITION was 33.9%.

**Q.** How did the INHIBITION turn out when `CN(C)C(=O)N1CC2(CCNCC2)c2cc(F)ccc21` was run?
**A.** The INHIBITION was -81.2%.

**Q.** With `CN(Cc1ccccc1)CC(O)Cn1cnc2ccsc2c1=O` (stereo not given) as the compound, how does the INHIBITION read?
**A.** Its INHIBITION is 19%.

**Q.** For `Cc1ccsc1CN(CCN(C)C)C(=O)c1ccc(C#N)nc1`, which INHIBITION is on record?
**A.** The INHIBITION was 46.5%.

**Q.** With `c1coc(-c2noc(CN3CCCC(Cn4cncn4)C3)n2)c1` (stereo not given) as the compound, how does the INHIBITION read?
**A.** Its INHIBITION is -29%.

**Q.** With `CN(C)c1ncccc1CNS(=O)(=O)c1ccc(C(N)=O)cc1` as the compound, how does the INHIBITION read?
**A.** Its INHIBITION is -34.2%.

**Q.** `CCOCC1CN(C(=O)C2CCOCC2)Cc2cnn(C)c21` (stereo not given) was tested. Which INHIBITION did it give?
**A.** Its INHIBITION is -57.8%.

**Q.** How did the INHIBITION turn out when `Cc1ccc(C(=O)NCc2ccnc(C3CCCOC3)n2)s1` (stereo not given) was run?
**A.** Its INHIBITION is 53.3%.

**Q.** With `COc1ccc(CN2C[C@@H]3OCCN(C)[C@@H]3C2)cc1` as the compound, how does the INHIBITION read?
**A.** Its INHIBITION is -42.1%.

**Q.** `Oc1cc(C2CCCCN2CC2CC2)nc(-c2ccncc2)n1` (stereo not given) was tested. Which INHIBITION did it give?
**A.** Its INHIBITION is -48.7%.

**Q.** How did the INHIBITION turn out when `CCOC(=O)Cc1n[nH]c(-c2cncc(Br)c2)n1` was run?
**A.** Its INHIBITION is -109%.

**Q.** Which INHIBITION does the source give for `O=C1NC(c2ccccc2)=N[C@@]12CC[C@@H]1CN(Cc3ccoc3)C[C@@H]12` here?
**A.** Its INHIBITION is 59.6%.

**Q.** `Cc1ccc(C(C(=O)NCCc2nc(C)cc(C)n2)N(C)C)cc1` (stereo not given) was tested. Which INHIBITION did it give?
**A.** Its INHIBITION is -102%.

**Q.** Which INHIBITION does the source give for `COc1ccc(F)cc1-c1ccccc1CC1CNCCNC1=O` (stereo not given) here?
**A.** Its INHIBITION is 51.7%.

**Q.** Which INHIBITION does the source give for `Cc1cnc2n(c1=O)CC(C(=O)NCc1ccccc1Cl)CS2` (stereo not given) here?
**A.** Its INHIBITION is -88.7%.

**Q.** `Cc1cc(Cl)cc(C)c1CNC1CCN(CC(=O)N(C)C)CC1` was tested. Which INHIBITION did it give?
**A.** Its INHIBITION is 54.4%.

**Q.** `CN1CCCC1c1cccc(Cc2ccccc2F)n1` (stereo not given) was tested. Which INHIBITION did it give?
**A.** The INHIBITION was -1.19%.

**Q.** Which INHIBITION does the source give for `COc1ccccc1Oc1ncccc1CNC(=O)C1(C)CCCNC1` (stereo not given) here?
**A.** The INHIBITION was -45.9%.

**Q.** How did the INHIBITION turn out when `Cc1ccc2c(c1)CN(C(=O)c1ccccc1F)C(CN(C)C)CO2` (stereo not given) was run?
**A.** The INHIBITION was 50.4%.

**Q.** For `O=C([C@H]1C[C@@H]2CCN(c3cccc(F)c3)C[C@H]2O1)N1CCCC1`, which INHIBITION is on record?
**A.** Its INHIBITION is -20.3%.

**Q.** Which INHIBITION does the source give for `CCS(=O)(=O)N1C[C@H](c2nc(C)no2)C[C@H]2OCC[C@H]21` here?
**A.** The INHIBITION was -101%.

**Q.** For `COCC(=O)Nc1ccnn1-c1ccc(Cl)cc1`, which INHIBITION is on record?
**A.** The INHIBITION was 68.3%.

**Q.** How did the INHIBITION turn out when `Cc1n[nH]cc1CNCC1(c2ccccc2Cl)CCOCC1` was run?
**A.** Its INHIBITION is 57.1%.

**Q.** Which INHIBITION does the source give for `COc1ncccc1CN1CCC2(CC1)CN(c1ccccn1)CCO2` here?
**A.** Its INHIBITION is 56.5%.

**Q.** How did the INHIBITION turn out when `Cc1ccc(N2CCO[C@H]3CN(C(=O)c4cccc(C)n4)C[C@H]32)nn1` was run?
**A.** The INHIBITION was -46.4%.

**Q.** For `Cc1cc(S(=O)(=O)N2CCC(S(C)(=O)=O)C2)ccc1F` (stereo not given), which INHIBITION is on record?
**A.** Its INHIBITION is -22.2%.

**Q.** How did the INHIBITION turn out when `N#CC1(NC(=O)Cc2cc(Cl)c3c(c2)OCCO3)CCC1` was run?
**A.** The INHIBITION was -75%.

**Q.** How did the INHIBITION turn out when `COc1nccc(N2CC[C@@H](N3CCN(C)CC3)[C@H](O)C2)c1C#N` was run?
**A.** Its INHIBITION is -50.4%.

**Q.** How did the INHIBITION turn out when `Cc1cc(C)n(CC(=O)NC(Cc2ccsc2)c2ccccn2)c(=O)n1` (stereo not given) was run?
**A.** The INHIBITION was -151%.

**Q.** Which INHIBITION does the source give for `CN(C)c1ncc2c(n1)C1(CCN(Cc3ccccc3F)C1)COC2` (stereo not given) here?
**A.** Its INHIBITION is 4.25%.

**Q.** How did the INHIBITION turn out when `Cc1cc(C(=O)N2CCCC(n3cncn3)C2)nn1C` (stereo not given) was run?
**A.** Its INHIBITION is -8.41%.

**Q.** `Cc1nn(C)c2c(NC3CCCC3)nc(C3CC3)nc12` was tested. Which INHIBITION did it give?
**A.** The INHIBITION was -18.7%.

**Q.** Which INHIBITION does the source give for `COCCN(CC1CCCN(C2Cc3ccccc3C2)C1)C(=O)COC` (stereo not given) here?
**A.** The INHIBITION was 39.5%.
